# Calls of active or inactive are those of the source.
# What was measured:
# [1] = E. coli DRC41 culture turbidity changes, primary screen, E. coli filamentation inducer project, strain DRC41, OD650, 48 h (AID 1152);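 further: E. coli MC1000 strain DRC41 lacking acrAB efflux pump and sulA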; settings: E. coli DRC41 (acrAB sulA), higher = more signal, called active from +8 up or from −8 down
# [2] = small-molecule binders of probe aLefty1, primary screen, biochemical, small-molecule microarray, 635/667 nm fluorescence (AID 1153); settings: higher = more signal;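 further: score merges spot fluorescence with signal-to-noise ratio from the scanned slide images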
# [3] = PSAC antagonists in infected red cells, primary screen, cell-based, P. falciparum Indochina, OD700, 1 h (AID 1154); settings: P. falciparum Indochina infected RBC osmotic lysis, higher = more signal, called active from +8 up or from −8 down
# [4] = PSAC antagonists in infected red cells, primary screen, cell-based, P. falciparum Indochina, OD700, 2 h (AID 1155);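 further: lysis reports solute entry through the parasite surface anion channel PSAC; channel blockers reduce lysis of infected cells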; settings: P. falciparum Indochina infected erythrocytes, osmotic lysis OD700; higher = more signal, called active from +8 up or from −8 down
# [5] = osmotic lysis modulators in infected erythrocytes, primary screen, PSAC antagonist project, cell-based, P. falciparum Indochina, OD700, 3 h (AID 1156); settings: higher = more signal, called active from +8 up or from −8 down
# [6] = PSAC antagonists in infected red cells, primary screen, cell-based, P. falciparum Indochina, OD700, 18 h (AID 1157); settings: P. falciparum Indochina infected erythrocytes, osmotic lysis OD700, 18 h; higher = more signal, called active from +8 up or from −8 down
# [7] = modulators of S6 phosphorylation in cells, primary screen, cell-based, A549, cytoblot, luminescence, serum-stimulated (AID 1158); settings: A549 phospho-S6 cytoblot, 5 h, higher = more signal;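 further: serum-stimulated A549 lung adenocarcinoma cells; signal is phosphorylated S6 detected by cytoblot immunostaining with HRP secondary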
# [8] = biological target: NADPH oxidase 2 (Homo sapiens) (UniProt P04839); experiment: NOX2-dependent H2O2 signal modulators, primary screen, NOX inhibitor project, cell-based, HEK293-NOX2, PMA-stimulated, Amplex Red fluorescence (AID 1159); settings: 45 min, higher = more signal, called active from +8 up or from −8 down; further: test concentration not given here
# NADPH oxidase 2 (Homo sapiens), sequence (P04839 whole entry, looked up): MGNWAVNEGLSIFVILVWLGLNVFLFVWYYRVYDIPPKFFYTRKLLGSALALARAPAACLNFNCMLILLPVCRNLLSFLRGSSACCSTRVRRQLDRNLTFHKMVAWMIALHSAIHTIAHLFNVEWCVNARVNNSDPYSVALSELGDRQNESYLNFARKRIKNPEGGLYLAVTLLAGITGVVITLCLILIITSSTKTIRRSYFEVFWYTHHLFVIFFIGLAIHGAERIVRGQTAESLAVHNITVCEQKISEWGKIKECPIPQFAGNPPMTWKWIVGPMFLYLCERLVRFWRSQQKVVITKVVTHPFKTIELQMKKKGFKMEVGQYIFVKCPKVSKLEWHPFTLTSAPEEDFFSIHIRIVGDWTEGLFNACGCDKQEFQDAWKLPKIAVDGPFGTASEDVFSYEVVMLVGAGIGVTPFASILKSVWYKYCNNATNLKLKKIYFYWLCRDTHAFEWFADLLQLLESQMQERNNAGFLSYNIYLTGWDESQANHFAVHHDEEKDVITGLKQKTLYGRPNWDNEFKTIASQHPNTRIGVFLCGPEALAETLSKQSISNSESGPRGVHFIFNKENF
# [9] = biological target: NADPH oxidase 4 (Homo sapiens) (UniProt Q9NPH5); experiment: NOX4-dependent H2O2 signal modulators, primary screen, NOX inhibitor project, cell-based, HEK293-NOX4, tetracycline-induced, Amplex Red fluorescence (AID 1160); settings: 45 min, higher = more signal, called active from +8 up or from −8 down
# NADPH oxidase 4 (Homo sapiens), sequence (Q9NPH5 whole entry, looked up): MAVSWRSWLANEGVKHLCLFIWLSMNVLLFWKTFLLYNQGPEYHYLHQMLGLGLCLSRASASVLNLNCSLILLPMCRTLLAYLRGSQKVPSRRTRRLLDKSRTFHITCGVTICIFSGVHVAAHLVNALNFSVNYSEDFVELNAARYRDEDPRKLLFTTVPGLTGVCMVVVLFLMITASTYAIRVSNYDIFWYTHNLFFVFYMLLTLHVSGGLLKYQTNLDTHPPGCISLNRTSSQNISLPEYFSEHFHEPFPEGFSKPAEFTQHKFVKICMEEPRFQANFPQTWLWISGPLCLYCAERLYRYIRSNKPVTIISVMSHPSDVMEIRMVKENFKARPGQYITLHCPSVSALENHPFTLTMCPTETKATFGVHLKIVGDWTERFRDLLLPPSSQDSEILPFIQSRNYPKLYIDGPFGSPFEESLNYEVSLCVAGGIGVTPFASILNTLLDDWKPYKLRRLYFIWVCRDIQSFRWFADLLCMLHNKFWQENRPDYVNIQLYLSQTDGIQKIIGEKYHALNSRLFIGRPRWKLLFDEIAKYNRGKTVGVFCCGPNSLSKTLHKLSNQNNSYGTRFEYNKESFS
# [10] = biological target: NADPH oxidase 5 (Homo sapiens) (UniProt Q96PH1); experiment: NOX5-dependent H2O2 signal modulators, primary screen, NOX inhibitor project, cell-based, HEK293-NOX5, Amplex Red fluorescence (AID 1161); settings: HEK293-NOX5, ionomycin, 45 min, higher = more signal
# NADPH oxidase 5 (Homo sapiens), sequence (Q96PH1 whole entry, looked up): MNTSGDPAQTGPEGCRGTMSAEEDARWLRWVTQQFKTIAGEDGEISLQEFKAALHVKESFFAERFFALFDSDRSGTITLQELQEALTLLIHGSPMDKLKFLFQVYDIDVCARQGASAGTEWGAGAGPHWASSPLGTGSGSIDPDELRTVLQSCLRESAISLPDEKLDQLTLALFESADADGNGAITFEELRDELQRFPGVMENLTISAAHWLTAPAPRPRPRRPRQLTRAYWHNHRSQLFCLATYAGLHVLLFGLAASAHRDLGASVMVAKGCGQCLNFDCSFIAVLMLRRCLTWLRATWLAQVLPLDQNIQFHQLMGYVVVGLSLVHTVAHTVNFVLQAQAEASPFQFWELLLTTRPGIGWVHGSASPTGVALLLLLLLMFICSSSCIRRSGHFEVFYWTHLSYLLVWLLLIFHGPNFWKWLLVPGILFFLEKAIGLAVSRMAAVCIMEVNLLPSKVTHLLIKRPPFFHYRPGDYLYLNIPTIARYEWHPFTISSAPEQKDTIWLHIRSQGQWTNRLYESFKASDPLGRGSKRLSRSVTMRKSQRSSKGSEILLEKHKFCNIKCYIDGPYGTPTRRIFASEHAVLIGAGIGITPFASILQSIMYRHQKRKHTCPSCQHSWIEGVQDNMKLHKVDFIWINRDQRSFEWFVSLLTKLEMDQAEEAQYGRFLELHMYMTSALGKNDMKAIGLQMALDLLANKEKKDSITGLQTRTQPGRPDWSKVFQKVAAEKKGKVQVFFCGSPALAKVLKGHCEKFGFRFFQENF
# [11] = A549 cell viability effects, profiling panel, calcein-AM fluorescence, 48 h, basal (AID 1162); settings: higher = more signal; further: test concentration not given here
# [12] = adipocyte viability effects, profiling panel, cell-based, 3T3-L1 adipocytes, calcein-AM fluorescence, 48 h, basal (AID 1163); settings: 3T3-L1 adipocytes viability, higher = more signal; further: test concentration not given here
# [13] = HepG2 cell viability effects, profiling panel, calcein-AM fluorescence, 48 h, basal (AID 1164); settings: higher = more signal; further: test concentration not given here
# [14] = MM1S cell viability effects, profiling panel, calcein-AM fluorescence, 48 h, basal (AID 1165); settings: higher = more signal;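 further: viability of MM1S multiple myeloma cells under basal unstimulated conditions; test concentration not given here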
# [15] = basal RPMI8226 viability, no added stimulus, profiling panel, cell-based, calcein-AM fluorescence, 48 h, PK04 Diversity Set (AID 1166); settings: RPMI8226 myeloma viability, higher = more signal;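 further: cells grown under basal conditions without added stimulus; test concentration not given here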
# [16] = basal HepG2 mitochondrial membrane potential changes, profiling panel, cell-based, JC-1 fluorescence, 24 h, 100 nL compound (AID 1167); settings: higher = more signal; further: test concentration not given here
# [17] = basal 3T3-L1 adipocyte mitochondrial potential changes, profiling panel, cell-based, JC-1 fluorescence, 3T3-L1 adipocytes, 24 h, 100 nL compound (AID 1168); settings: JC-1 mitochondrial fluorescence, higher = more signal, called active from +8 up or from −8 down; further: test concentration not given here
# [18] = basal RPMI8226 mitochondrial membrane potential changes, profiling panel, cell-based, JC-1 fluorescence, 24 h, 100 nL compound (AID 1169); settings: RPMI8226 myeloma, JC-1 mitochondrial potential fluorescence, higher = more signal; further: test concentration not given here
# [19] = basal MM1S mitochondrial membrane potential changes, profiling panel, cell-based, JC-1 fluorescence, 24 h, 100 nL compound (AID 1170); settings: higher = more signal; further: test concentration not given here
# [20] = A549 lung cancer cell viability effects, profiling panel, resazurin fluorescence, 24 h, PK04 Diversity Set (AID 1171); settings: higher = more signal, called active from +8 up or from −8 down; further: test concentration not given here
Compound,z-score [1],composite z-score [2],z-score [3],z-score [4],z-score [5],z-score [6],z-score [7],z-score [8],z-score [9],z-score [10],z-score [11],z-score [12],z-score [13],z-score [14],z-score [15],z-score [16],z-score [17],z-score [18],z-score [19],z-score [20]
NC(=O)N1C(=O)C2C(C1=O)C1C=C(c3ccc(CO)cc3)C2C(c2cccs2)N1Cc1cccc(OC(F)(F)F)c1 (stereo not given),-3.19 (inactive),0.424,3.08 (inactive),-0.687 (inactive),0.195 (inactive),-1.98 (inactive),2.65,-1.02 (inactive),-1.22 (inactive),-1.25,1.56,0.868,0.0764,-2.08,-2.08,-1.7,0.863 (inactive),-0.85,-1.67,-0.69 (inactive)
O=C1C2C=CC(C(O)CCc3ccccc3)N(Nc3ccccc3F)C2C(=O)N1c1ccccc1 (stereo not given),-0.383 (inactive),-0.322,1.87 (inactive),1.15 (inactive),0.517 (inactive),0.807 (inactive),-0.638,0.236 (inactive),-0.452 (inactive),-0.449,-0.804,0.255,-0.31,0.596,-1.46,-0.257,0.377 (inactive),-0.448,-0.515,0.387 (inactive)
C=C(C)[C@@H]1CC=C(C(O)C2C=CC3C(=O)N(C)C(=O)C3N2Nc2ccccc2)CC1 (stereo not given in full),-1.54 (inactive),0.42,1.89 (inactive),0.344 (inactive),0.683 (inactive),1.59 (inactive),-0.549,-1.1 (inactive),-2.76 (inactive),-2.23,-0.889,-1.16,-0.651,-1.36,0.0835,-0.9,4.5 (inactive),-0.334,-0.0333,0.392 (inactive)
Cc1nc2cc(Br)ccc2c(=O)o1,0.776 (inactive),0.442,0.252 (inactive),0.0276 (inactive),0.193 (inactive),-0.509 (inactive),0.472,0.288 (inactive),-0.0246 (inactive),0.256,0.504,0.703,0.368,0.729,0.834,1.37,0.499 (inactive),0.649,0.392,0.235 (inactive)
COCC(=C=CC[C@@H](O)c1cccc(OCCO)c1)C[C@@H](O)c1ccccn1,0.335 (inactive),0.0903,12 (active),1.42 (inactive),0.97 (inactive),0.675 (inactive),-0.613,1.96 (inactive),0.744 (inactive),0.254,0.492,-0.0288,-0.112,0.265,-0.51,0.00274,0.613 (inactive),0.00702,-0.0149,0.391 (inactive)
CC(C)=CCCC(C)=CC(O)C1C=CC2C(=O)N(C)C(=O)C2N1Nc1ccccc1 (stereo not given),-1.5 (inactive),0.525,7.27 (inactive),2.86 (inactive),0.977 (inactive),1.93 (inactive),-0.595,-1.51 (inactive),-3.97 (inactive),-1.98,-1.81,-1.39,-1.35,-2.56,-4.09,-2.66,1.29 (inactive),-0.934,-1.34,0.597 (inactive)
O=C1N(Cc2ccccc2)c2ccccc2[C@@H]2OC(c3ccc(OCCCO)cc3)=N[C@]12CCS(=O)(=O)c1ccccc1,-0.355 (inactive),0.387,24.7 (active),13.3 (active),1.79 (inactive),1.57 (inactive),0.0582,0.22 (inactive),1.32 (inactive),1.96,-0.221,0.0205,0.455,-0.527,0.144,-1.33,1.86 (inactive),-0.669,-0.605,0.404 (inactive)
O=C(c1ccccc1)N1C(=O)[C@@]2(Cc3ccccc31)N=C(c1ccc(OCCCO)cc1)O[C@H]2c1ccccc1,-0.632 (inactive),0.554,14.6 (active),2.37 (inactive),3.04 (inactive),1.03 (inactive),-0.256,-0.595 (inactive),-0.0485 (inactive),-1.74,-1.31,0.668,-1.58,-3.54,-4.36,0.157,0.479 (inactive),-1.19,-2.17,-1.62 (inactive)
C=CCOC(=O)[C@@H]1[C@H]2C(=O)O[C@H](c3ccccc3)[C@H](c3ccccc3)N2[C@H](c2ccc(OCCOC(=O)[C@@H]3C[C@@H]4C(=O)NCC(=O)N4[C@@H]3c3ccc(O)cc3)cc2)[C@@]12C(=O)Nc1ccc(I)cc12,0.0692 (inactive),-0.404,0.894 (inactive),0.553 (inactive),1.58 (inactive),0.398 (inactive),0.0971,1.46 (inactive),0.978 (inactive),1.35,-0.814,0.198,-0.207,-0.647,-0.319,-2.11,-0.444 (inactive),-0.972,-0.919,0.994 (inactive)

# Reference: PubChem BioAssay
